# KB-3-1 cytotox – qHTS assay for MDR1-selective chemotherapeutics: Primary screen using the parental adenocarcinoma cell KB-3-1; KB-3-1 viability, CellTiter-Glo ATP luminescence, 72 h; Potency, µM (highest dose often 46.1 µM), usual class: cytotoxic; hit rate 1.4% among 400,000; note: % is set by controls: 0 for no effect and ±100 for the full control effect; nearly all actives have a fitted effect of over 60% in size
#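 Here the drug-naive KB-3-1 line serves as comparator for MDR sub-line selectivity; cells received compound titrations, 72 h at 37 °C, then CellTiter-Glo readout.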
# ATXN viability – Viability Counterscreen for Primary qHTS for Inhibitors of ATXN expression; S2 cells (HEK-293 line with an ATXN2-luciferase reporter) viability, CellTiter-Fluor protease fluorescence, 24 h; Potency, µM (top dose mostly 56.7 µM), most hits filed as cytotoxic; hit rate 0.49% among 400,000; note: nearly all actives have a fitted effect of over 40% in size
# HepG2 viability – qHTS for Inhibitors of TGF-b: Cytotox Counterscreen; AID 588856, 2011; HepG2 CAGA-GFP viability, ATP luminescence, 18 h; Potency, µM (highest dose often 46.1 µM), without a hit: at the highest dose activity change, negative = cytotoxicity, hits mostly cytotoxic; hit rate 0.76% among 410,000
#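 CellTiter-Glo luminescence gave cytotoxicity after 18 hours at 37 degrees C. The cells were HepG2 CAGA-GFP in 1% FBS DMEM, stimulated with 500 pg/mL TGF-beta after compound addition. %Activity was normalised to no-cell wells (complete cell-killing) and DMSO (no toxicity), and curves were fitted and classified.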
# TGFb inhibitor – qHTS for Inhibitors of TGF-b; Potency, µM (highest dose often 46.1 µM), for the others: at the top dose activity, negative = inhibition, most hits filed as inhibitors; HepG2 CAGA-GFP TGF-b/SMAD3 reporter, GFP fluorescence, 18 h; TGF-beta stimulated, 500 pg/mL final; hit rate 1.2% among 410,000; note: % is set by controls: 0 for no effect and ±100 for the full control effect; nearly all actives have a fitted effect of over 65% in size
#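 Read-out: total well GFP (ex488/em500-530) summed from mean per-cell fluorescence. Cells: HEPG2 CAGA-GFP, 1% FBS DMEM, 18 h at 37 degrees C with 500 pg/mL final TGF-beta. Unstimulated wells served as the full-inhibition control; stimulated DMSO wells = 0%.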
# ATXN2 expr inh – Primary qHTS for Inhibitors of ATXN expression; HEK-293 ATXN2-luciferase reporter, luminescence, 24 h; Potency, µM (doses to about 57 µM), for the others: at the highest dose activity change, negative = inhibition, most hits filed as inhibitors; hit rate 0.72% among 360,000; note: % is set by controls: 0 for no effect and ±100 for the full control effect; nearly all actives have a fitted effect of over 55% in size
#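 qHTS (up to 57 uM final) was run with 24 h compound exposure of reporter cells at 37 °C. Each well was multiplexed: SteadyGlo luminescence measured ATXN2-luciferase expression after a fluorogenic Gly-Phe-AFC viability readout (25 uM final).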
# KB-V1 cytotox – qHTS assay for MDR1-selective chemotherapeutics: Primary screen using the drug-selected MDR subline cells KB-V1 | hit rate 3.4% among 400,000 | KB-V1 MDR cells viability, CellTiter-Glo, 72 h | Potency, µM (series often up to 46.1 µM), most hits filed as cytotoxic | AID 1347076, 2019; note: % is set by controls: 0 for no effect and ±100 for the full control effect; nearly all actives have a fitted effect of over 60% in size
#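 Compound-treated KB-V1 multidrug-resistant cells, 72 h, 37 degrees C; viability by CellTiter-Glo. Fitted qHTS curves give the values.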
# The depositor's hits bear a star; i = inactive; u = inconclusive; x = not tested or not shown; ! = a repeat was not active. Rows were chosen to be rich in hits. Some 5.9% of all compounds tested hit in one or more screens of this group. Calls come from the whole dose curve; as a rule, active = well fitted curve in the direction sought with a large enough effect; inconclusive = small, poorly fitted or top-dose-only effect, or another doubt; inactive = no such curve, though single readings can be large; an effect the other way counts as inactive or inconclusive. Potency is the fitted concentration of half-maximal effect.
SMILES,KB-3-1 cytotox,ATXN viability,HepG2 viability,TGFb inhibitor,ATXN2 expr inh,KB-V1 cytotox
O=C(CN1CCCC2CCCCC21)c1ccc(I)cc1 (stereo unspecified),i,x,-3%,5%,x,i
Cc1ccc2oc(=O)n(CC(=O)c3ccc(F)cc3)c2c1,i,i,1%,-14%,-10%,i
c1ccc(-c2ccc(-c3n(-c4ccccn4)c4ccccc4[n+]3-c3ccccn3)cc2)cc1,i,u,-7%,18µM*,x,u
CC(C)(C)NC[C@H](O)c1ccc(O)cc1Cl,x,u,x,x,14%,x
CC(NC(=O)Oc1cccc2ccccc12)c1ccccc1 (stereo unspecified),i,i,-35%,5%,-5%,i
Nc1ccc(N=Nc2ccccc2)cc1,i,22µM*!,-5%,-9%,0%,i
CCC(=NCCOc1ccc(Cl)cc1)c1c(O)n(C)c(=O)n(C)c1=O,u,i,15%,3%,-30%,18µM*
COc1ccccc1OP(=O)(Nc1cccnc1)Oc1ccccc1OC,u,i,-21%,-8%,1%,9.2µM*
CCCCn1nnnc1C(CCc1ccccc1)N1CCC(n2c(=O)[nH]c3ccccc32)CC1 (stereo unspecified),u,u,1%,u,u,4.1µM*
CCOc1ccc(-c2nc(CSCC(=O)NCCc3ccc(OCC)c(OCC)c3)c(C)o2)cc1,i,32µM*,-16%,-17%,20µM*,u
CCOC(=O)C1C(=O)NC2(C)CC1c1cc(OC)ccc1O2 (stereo unspecified),i,i,-2%,1%,1%,i
O=c1[nH]c(=S)n(CCC2=CCCCC2)c(O)c1C=NC1CCN(Cc2ccccc2)CC1,u,i,5%,-33%,-23%,5.8µM*
NC(CCc1ccccc1)c1csc(NC(=O)Nc2ccccc2Oc2ccccc2)n1 (stereo unspecified),u,u,10µM*,u,u,23µM*
Cc1c(C=O)c2ccccc2n1Cc1ccc([N+](=O)[O-])cc1,i,i,-18%,-33%,-12%,10µM*
CN[C@@H]1Cc2cccc3[nH]c(=O)n(c23)C1,x,x,x,x,-3%,x
ClCCN(CCCl)c1ccc(/C=C/c2ccnc3ccccc23)cc1,u,x,-33%,-11%,x,u
CCOP(=O)(OCC)c1ccc2ccc3ccccc3c(=O)c2c1,i,i,-52%,-5%,-20%,i
COc1ccc(NC(=O)CCn2cnc3onc(-c4ccc(F)cc4)c3c2=O)cc1OC,i,u,-20%,u,u,i
CC(C)(C)c1nc(N2CCN(C(=O)c3ccco3)CC2)c2nnn(Cc3ccccc3Cl)c2n1,i,i,-14%,u,-32%,12µM*
O=C(NN=Cc1ccc(N(CCCl)CCCl)cc1)c1cc(=O)[nH]c(=O)[nH]1,i,i,8%,11%,u,i
O=c1cccc2n1CC1CC2CN(Cc2cccc(Cl)c2Cl)C1 (stereo unspecified),i,i,-28%,-23%,0%,18µM*
COC(=O)[C@H]1[C@@H](OC(=O)c2ccccc2)C[C@@H]2CC[C@H]1N2C,x,i,x,x,x,x
C=CCn1c(O)c(C(CC)=Nc2ccc(N(CC)CC)cc2)c(=O)[nH]c1=O,23µM*,i,-5%,-3%,1%,15µM*
CCOc1ccc(N=Cc2c(O)n(-c3ccc(C)c(C)c3)c(=O)[nH]c2=O)cc1,i,i,5.6µM*,0%,-1%,i
CCCCCCCCN1C(=O)[C@H](CC(=O)NCCCC)C[C@@]2(C(=O)OCC)CCCC=C12,u,u,x,x,0%,21µM*
SMILES,KB-3-1 cytotox,ATXN viability,HepG2 viability,TGFb inhibitor,ATXN2 expr inh,KB-V1 cytotox
C=Cc1ccc(Cn2c(C(=O)O)c(C=O)c3ccccc32)cc1,i,i,-10%,-11%,1%,i
Cc1cccc(C)c1-n1nnnc1C(CCc1ccccc1)N1CCC(n2c(=O)[nH]c3ccccc32)CC1 (stereo unspecified),u,u,5%,u,u,u
Cc1ccc(-c2nnc(Nc3ccc(O)cc3)c3ccccc23)cc1S(=O)(=O)N1CCOCC1,u,u,-10%,u,u,i
C=CCn1c(O)c(N=Nc2c(C)n(C)n(-c3ccccc3)c2=O)c(=O)[nH]c1=S,u,u,11%,1%,u,3.3µM*
NC(N)=Nc1ccc2[nH]c3c(c2c1)C[C@@]1(O)[C@H]2Cc4ccc(O)c5c4[C@@]1(CCN2CC1CC1)[C@H]3O5,u,u,-53%,14µM*!,-10%,i
C=CCn1c(O)c(C(CC)=Nc2ccc(NC(C)=O)cc2)c(=O)[nH]c1=O,i,i,2%,-13%,-5%,i
C=C1C(=O)O[C@@H]2C[C@@H](C)[C@@H]3C=CC(=O)[C@@]3(C)[C@@H](O)[C@H]12,u,x,11µM*,4µM*,1.8µM*,i
CCCc1cc(N2CCN(c3ccc(OC)cc3)CC2)n2cnnc2n1,u,i,-21%,u,-28%,i
CC(=O)c1c(O)n(-c2cccc(Cl)c2)c(=O)[nH]c1=O (tested in a mixture with another compound),i,i,11%,-2%,-13%,i
Oc1ccc2c3c1O[C@H]1[C@@H](O)C=C[C@H]4[C@H](C2)NCC[C@@]341,x,i,x,x,x,x
Brc1ccc2c(c1)CN(CC1CCCCC1)Cc1cnnn1-2,i,i,-39%,-8%,-4%,18µM*
N#CC(C#N)=NNc1ccc(-n2ccc(C(F)(F)F)n2)cc1,u,u,-45%,3.2µM*,u,i
C[C@H]1CC[C@@H]2[C@@H](C)[C@H]3C(CC4C5CC=C6CC(O[C@@H]7O[C@H](CO)C(O[C@@H]8O[C@@H](C)[C@H](O)[C@@H](O)[C@H]8O)[C@H](O)[C@H]7O[C@@H]7O[C@@H](C)[C@H](O)[C@@H](O)[C@H]7O)CC[C@]6(C)C5CC[C@@]43C)N2C1 (stereo partly specified),x,x,20µM*,14µM*,x,x
COc1ccc(C(=O)N2CCC3(CC2)OCCO3)cc1,i,i,-1%,-3%,10%,i

# Compound activity as filed in PubChem.
